Laboratory results as given in the antibiotic and cytotoxicity screens of Wong et al. (2023).
Hit rate of the full screen: of about 39,000 compounds, about 500 (1.3%) were called active. Many of the other results were omitted from the sample, so actives are more common in it than they were.

The molecules below were run on S. aureus RN4220 (assay: growth inhibition call (relative growth <= 0.2)). Settings: 50 µM.

Q: `COCCNC(=O)C[C@H]1CC[C@H]2[C@@H](COC[C@@H](O)CN2S(=O)(=O)c2ccccc2C)O1` was tested. Which growth inhibition call did it give?
A: inactive

Q: With `COc1cc(OC)cc(-c2ccc(-c3ccc([C@H]4CC(=O)C[C@@H](c5ccccc5)C45C(=O)OC(C)(C)OC5=O)cc3)cc2OC)c1` as the molecule, how does the growth inhibition call read?
A: inactive

Q: How did the growth inhibition call turn out when `CO[C@@H](CN(C)C(=O)Nc1ccc(C(F)(F)F)cc1)[C@@H](C)CN(Cc1ccccc1Cl)[C@@H](C)CO` was run?
A: inactive

Q: `N=C(N=C(N)N)Nc1cc(-c2cccs2)n[nH]1` was tested. Which growth inhibition call did it give?
A: inactive

Q: `C[C@H](CO)N1C[C@H](C)[C@H](CN(C)C(=O)Nc2ccccc2)Oc2c(NC(=O)Nc3ccc(C(F)(F)F)cc3)cccc2C1=O` was tested. Which growth inhibition call did it give?
A: inactive

Q: For `CC[C@@H]1OC(=O)C[C@@H](O)[C@H](C)[C@@H](O[C@@H]2O[C@H](C)[C@@H](O)[C@H](N(C)C)[C@H]2O)[C@@H](CCN2C[C@H](C)C[C@H](C)C2)C[C@@H](C)C(=O)/C=C/C(C)=C\[C@@H]1CO[C@@H]1O[C@H](C)[C@@H](O)[C@@H](OC)[C@H]1OC`, which growth inhibition call is on record?
A: active

Q: With `NC[C@H]1O[C@H](O[C@H]2[C@H](O[C@@H]3O[C@H](CO)[C@@H](O)[C@H]3O)[C@@H](O)[C@H](N)C[C@@H]2N)[C@H](N)[C@@H](O)[C@@H]1O` as the molecule, how does the growth inhibition call read?
A: inactive

Q: How did the growth inhibition call turn out when `C[C@@H]1CCCCO[C@@H](CN(C)C(=O)c2ccccc2)[C@@H](C)CN([C@@H](C)CO)C(=O)c2cc(NC(=O)Nc3ccc(C(F)(F)F)cc3)ccc2O1` was run?
A: inactive

Q: With `CN1CCN(C(=O)C[C@@H]2CC[C@H]3[C@@H](COC[C@H](O)CN3C(=O)Nc3cc(Cl)cc(Cl)c3)O2)CC1` as the molecule, how does the growth inhibition call read?
A: inactive

Q: `C[C@H](CO)N1C[C@H](C)[C@@H](CN(C)C(=O)Nc2ccc(C(F)(F)F)cc2)Oc2ccc(NC(=O)CCC(F)(F)F)cc2C1=O` was tested. Which growth inhibition call did it give?
A: active

Q: How did the growth inhibition call turn out when `Cc1ccc(C)c(OCCCC(C)(C)C(=O)O)c1` was run?
A: inactive

Q: With `CC(C)(C)S(=O)N1Cc2cc(C(=O)N[C@@H]3CCN(Cc4ccccc4)C3)nc(-c3cccc(C#CCC4CCCC4)c3)c2[C@H]1CCO` (some centres undefined) as the molecule, how does the growth inhibition call read?
A: inactive

Q: For `COc1cc([C@@H]2c3cc4c(cc3[C@@H](O[C@@H]3O[C@@H]5CO[C@@H](C)O[C@H]5[C@H](O)[C@H]3O)[C@@H]3COC(=O)[C@@H]23)OCO4)cc(OC)c1O`, which growth inhibition call is on record?
A: inactive

Q: How did the growth inhibition call turn out when `C[C@H](CO)N1C[C@H](C)[C@@H](CN(C)C(=O)c2ccccc2)OCCCC[C@H](C)Oc2ccc(NC(=O)Nc3ccc4c(c3)OCO4)cc2C1=O` was run?
A: inactive

Q: `CO[C@H]1CN(C)C(=O)c2ccc(NS(C)(=O)=O)cc2OC[C@H](C)N(C(=O)C2CCOCC2)C[C@H]1C` was tested. Which growth inhibition call did it give?
A: inactive

Q: Which growth inhibition call does the source give for `CC(C)NC(=O)Nc1ccc2c(c1)CC(=O)N([C@H](C)CO)C[C@@H](C)[C@@H](CN(C)Cc1ccc(Oc3ccccc3)cc1)O2` here?
A: inactive

Q: How did the growth inhibition call turn out when `CC(=O)OC1CC(OC(C)=O)C2(C)C(CC(OC(C)=O)C3(C)C4=CC(=O)OC(c5ccoc5)C4(C)CCC32)C1(C)C` (centres undefined) was run?
A: inactive

Q: How did the growth inhibition call turn out when `O=C(Cn1cc(CN2C(=O)COC[C@H]2c2ccccc2)nn1)N1CCC2(CC1)C(=O)NCN2c1ccccc1` was run?
A: inactive

Q: With `CSc1nc(C)cc(NC(N)=O)n1` as the molecule, how does the growth inhibition call read?
A: inactive

Q: With `CC[C@H]1OC(=O)C[C@@H](O)[C@H](C)[C@@H](O[C@@H]2O[C@H](C)[C@@H](O)[C@H](N(C)C)[C@H]2O)[C@@H](CCN2C[C@H](C)C[C@H](C)C2)C[C@@H](C)C(=O)/C=C/C(C)=C/[C@@H]1CO[C@@H]1O[C@H](C)[C@@H](O)[C@@H](OC)[C@H]1OC` as the molecule, how does the growth inhibition call read?
A: active

Q: `CC(C)NC(=O)N(C)C[C@@H]1Oc2c(NS(=O)(=O)c3ccc(F)cc3)cccc2C(=O)N([C@H](C)CO)C[C@H]1C` was tested. Which growth inhibition call did it give?
A: inactive

Q: Which growth inhibition call does the source give for `CN1CCN(c2c(F)cc3c(=O)c(C(=O)O)cn(CCF)c3c2F)CC1` here?
A: active

Q: `N[C@@H](C(=O)N[C@@H]1C(=O)N2C(C(=O)O)=C(Cl)CC[C@H]12)c1ccccc1` was tested. Which growth inhibition call did it give?
A: active

Q: `C[C@H]1CCCCO[C@@H](CN(C)Cc2ccc3c(c2)OCO3)[C@@H](C)CN([C@@H](C)CO)C(=O)c2cc(NC(=O)CCC(F)(F)F)ccc2O1` was tested. Which growth inhibition call did it give?
A: inactive

Q: Which growth inhibition call does the source give for `Nc1cc(=O)[nH]c(=O)n1-c1ccc(Cl)cc1` here?
A: inactive

Q: `COc1ccc(C#Cc2ccc3c(c2)O[C@H](CN(C)C(=O)c2ccccn2)[C@H](C)CN([C@@H](C)CO)S3(=O)=O)cc1` was tested. Which growth inhibition call did it give?
A: inactive

Q: With `CC1CN(c2c(F)c(F)c3c(=O)c(C(=O)O)cn(C4CC4)c3c2F)CC(C)N1` (centres undefined) as the molecule, how does the growth inhibition call read?
A: active

Q: With `Cc1cccc2c1OCC[C@@H](N)C2=O` as the molecule, how does the growth inhibition call read?
A: inactive

Q: For `Cc1ccccc1S(=O)(=O)N1[C@@H]2c3cccc(=O)n3C[C@H]1[C@H](CO)[C@H]2C(=O)N1CCOCC1`, which growth inhibition call is on record?
A: inactive

Q: How did the growth inhibition call turn out when `CC(=O)O[C@@H]1[C@@H]2OC(=O)[C@H](OC(C)=O)[C@@H]2O[C@H]1n1ccc(=O)[nH]c1=O` was run?
A: inactive

Q: How did the growth inhibition call turn out when `C[C@H]1CN([C@@H](C)CO)C(=O)Cc2cc(NC(=O)CCN3CCOCC3)ccc2O[C@@H]1CN(C)C(=O)Nc1ccccc1` was run?
A: inactive

Q: With `O=C(Cn1ccc([N+](=O)[O-])n1)N1CCOCC1` as the molecule, how does the growth inhibition call read?
A: inactive

Q: With `O=C(CO)N1C[C@H]2C[C@@H]1C[C@@H]2Oc1cccnc1` as the molecule, how does the growth inhibition call read?
A: inactive

Q: `O=C(C[C@@H]1CC[C@H]2[C@@H](COC[C@@H](O)CN2C(=O)Nc2ccc(Cl)cc2)O1)NC1Cc2ccccc2C1` was tested. Which growth inhibition call did it give?
A: inactive

Q: How did the growth inhibition call turn out when `N[C@@H]1CN(c2c(F)cc3c(=O)c(C(=O)O)cn([C@@H]4C[C@@H]4F)c3c2Cl)CC12CC2` was run?
A: inactive

Q: For `CN1C=C(C(=O)OCCS(C)(=O)=O)C(C(=O)OCCS(C)(=O)=O)=CC(CCCO)=C[C@@H]1C1CC1`, which growth inhibition call is on record?
A: inactive

Q: `C[C@H]1CN([C@@H](C)CO)C(=O)c2cc(NC(=O)c3ccncc3)ccc2O[C@@H]1CN(C)S(=O)(=O)c1ccc(F)cc1` was tested. Which growth inhibition call did it give?
A: inactive

Q: For `Cc1noc(C)c1NC(=O)Nc1ccc2c(c1)C(=O)N([C@@H](C)CO)C[C@@H](C)[C@@H](CN(C)C(=O)Nc1ccc(C(F)(F)F)cc1)O2`, which growth inhibition call is on record?
A: active

Q: For `CC[C@@H](C)CCCC(=O)N[C@@H](CCN)C(=O)N[C@H](C(=O)N[C@@H](CCN)C(=O)N[C@H]1CCNC(=O)[C@H]([C@@H](C)O)NC(=O)[C@H](CCN)NC(=O)[C@H](CCN)NC(=O)[C@H](CC(C)C)NC(=O)[C@@H](CC(C)C)NC(=O)[C@H](CCN)NC1=O)[C@@H](C)O`, which growth inhibition call is on record?
A: inactive
